In the library only some 7.3% were active in any assay of this set; here they are far more common.
IP6K1 inh = inhibitors of human IP6K1. activity change, % (series mostly up to about 58 µM). Q92551. IP6K1 kinase, ADP-Glo luminescence, 2 h; active compounds read low. 0.81% of 140,000 active; in the data active = activity change below about -25%
Target sequence (Q92551 whole entry, looked up): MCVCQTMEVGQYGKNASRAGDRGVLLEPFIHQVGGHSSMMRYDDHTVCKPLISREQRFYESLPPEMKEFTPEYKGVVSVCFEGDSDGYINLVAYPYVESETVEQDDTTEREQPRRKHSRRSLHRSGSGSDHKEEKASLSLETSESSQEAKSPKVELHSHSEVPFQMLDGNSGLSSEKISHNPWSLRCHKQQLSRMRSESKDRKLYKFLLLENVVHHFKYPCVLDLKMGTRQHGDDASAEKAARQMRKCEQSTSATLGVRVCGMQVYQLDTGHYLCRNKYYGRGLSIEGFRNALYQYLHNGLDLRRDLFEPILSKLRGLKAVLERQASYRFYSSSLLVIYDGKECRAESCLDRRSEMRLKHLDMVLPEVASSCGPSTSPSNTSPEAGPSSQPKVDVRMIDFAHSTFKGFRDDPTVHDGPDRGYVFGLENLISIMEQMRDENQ
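ADP-Glo luminescence measures ADP made by human IP6K1 during a 2 h RT reaction with ATP/IP6 (mix at 1.3 mM/130 uM); top library doses 57.5 and 19.1 uM final.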
SNCA viab count = cell viability loss counter-screen. HEK-293-SNCA-luc viability, GF-AFC fluorescence, 24 h. Potency, µM (titrated, usually from 57.1 µM), without a hit: top-dose activity change, negative = cytotoxicity, actives largely listed as cytotoxic. 0.12% of 150,000 active;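 also: potency is read from the fitted curve at half-maximal effect; 0% = DMSO-treated cells and -100% = medium-only wells without cells; nearly all actives have a fitted effect of over 30% in size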
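Cytotoxicity counterscreen: after 24 h compound treatment of genome-edited SNCA-luciferase HEK-293 cells, live-cell protease substrate GF-AFC read by fluorescence after 30 min; activity scaled between DMSO (0%) and medium-only (-100%), curves Hill-fitted.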
Luciferase inh = Photinus pyralis luciferase inhibition. P08659. AID 1347043. purified P. pyralis luciferase, luminescence, biochemical. 2.5% of 76,000 active. Potency, µM (top dose mostly 115 µM), usual class: inhibitors; also: potency is read from the fitted curve at half-maximal effect; nearly all actives have a fitted effect of over 65% in size
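Inhibitors were tested against purified firefly luciferase in a biochemical, low-substrate format (both substrates at 10uM) and luminescence measured with a CCD imager.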
3T3 cytotox = kills NIH 3T3 cells. NIH 3T3 viability, CellTiter-Glo ATP luminescence, 48-72 h. AID 1345082. Potency, µM (titrated, usually from 96.7 µM), without a hit: top-dose activity change, negative = cytotoxicity, most hits filed as inhibitors. 4.3% of 94,000 active; also: potency is read from the fitted curve at half-maximal effect; nearly all actives have a fitted effect of over 55% in size
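Mouse fibroblast NIH 3T3 cells, 400 per well, received compound via pintool and were incubated for 48 or 72 hr prior to CellTiter-Glo ATP luminescence measurement.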
HEK293 tox = kills HEK 293 cells | HEK 293 viability, ATP luminescence (CellTiter-Glo), 48-72 h | Potency, µM (series often up to 115 µM), for inactives: top-dose activity change, negative = cytotoxicity, usual class: inhibitors | 6.6% of 94,000 active; also: potency is read from the fitted curve at half-maximal effect; nearly all actives have a fitted effect of over 60% in size
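HEK 293 cells at 250 cells/well were exposed to compounds by pintool transfer for 48 or 72 hr at 37 degree Celsius, 5% CO2. Viability was read as ATP-coupled luminescence with CellTiter-Glo after 10 min at room temperature.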
SNCA expr inh = SNCA gene expression inhibition; HEK-293 SNCA-luciferase knock-in, luminescence, 24 h; Potency, µM (top dose mostly 57.2 µM), for the others: at the top dose activity change, negative = inhibition, hits mostly inhibitors; 0.17% of 140,000 active; AID 1671194;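 also: potency is read from the fitted curve at half-maximal effect; plate controls were DMSO cells for no effect and cell-free wells for full effect; nearly all actives have a fitted effect of over 45% in size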
IP6K1 inh cnf = confirmation of human IP6K1 inhibitors. recombinant IP6K1 kinase, ADP-Glo luminescence, 2 h. Potency, µM (top dose mostly 49 µM), inactives show top-dose activity change, negative = inhibition, actives largely listed as inhibitors. 13% of 1,200 active. shares compounds with IP6K1 inh; also: potency is read from the fitted curve at half-maximal effect; nearly all actives have a fitted effect of over 65% in size
* marks the source's active call; other numbers are inactive results; [ ] = another dose, or the depositor's remark. Unless noted, calls follow the shape of the dose curve; as a rule, active = well fitted curve in the direction sought with a large enough effect; inconclusive = small, poorly fitted or top-dose-only effect, or another doubt; inactive = no such curve, though single readings can be large; an effect the other way counts as inactive or inconclusive. Unless noted, % is scaled to controls: 0 for no effect and ±100 for the full control effect.

Results for NC(=O)N1CCCC(C(=O)N2CCCN(c3ccc(F)cc3)CC2)C1 (centres undefined) ?
IP6K1 inh: 0.3; SNCA viab count: 2.8%; Luciferase inh: inactive; 3T3 cytotox: 0.7%; HEK293 tox: 0.8%; SNCA expr inh: -9.0%

What do the screens show for `CN(CC1(C)CCOCC1)C(=O)c1c(F)cccc1Cl`?
IP6K1 inh: 5.5; SNCA viab count: 3.9%; Luciferase inh: inactive; 3T3 cytotox: inactive; HEK293 tox: 11.9%; SNCA expr inh: inconclusive

What do the screens show for `COc1ccc(-c2cc(C(=O)Nc3ccc(Cl)cc3)c3cnn(C)c3n2)cc1`?
IP6K1 inh: -11.3; 3T3 cytotox: -19.0%; HEK293 tox: -3.9%

What do the screens show for `O=C(O)CC1(O)C(=O)Nc2ccccc21` (centres undefined)?
IP6K1 inh: -31.1*; SNCA viab count: 4.4%[87.6 µM]; IP6K1 inh cnf: inconclusive

What do the screens show for `COc1ccc(-c2nc(CSCC(=O)N3CCN(c4cccc(C)c4C)CC3)c(C)o2)cc1OC`?
IP6K1 inh: -26.3*; SNCA viab count: inconclusive; SNCA expr inh: -14.5%; IP6K1 inh cnf: -8.2%

What do the screens show for `O=C(C1CC1)N1CCCC(CN2CCOCC2)CC1` (centres undefined)?
IP6K1 inh: -3.7; SNCA viab count: 2.7%; Luciferase inh: inactive; 3T3 cytotox: -3.4%; HEK293 tox: -32.2%; SNCA expr inh: 20.0%

What do the screens show for `O=C1CCC2(CCCO2)CCN1Cc1cccc(F)c1F` (centres undefined)?
IP6K1 inh: -30.8*; SNCA viab count: -1.8%; Luciferase inh: inactive; 3T3 cytotox: -10.7%; HEK293 tox: -6.8%; SNCA expr inh: 41.7%; IP6K1 inh cnf: -9.1%

What do the screens show for `COc1ccccc1CC(=O)N1CCC(C2CCN(S(C)(=O)=O)CC2)C1` (centres undefined)?
IP6K1 inh: 10.9; SNCA viab count: 6.1%[12.5 µM]; Luciferase inh: inactive; 3T3 cytotox: -4.7%; HEK293 tox: inactive; SNCA expr inh: -28.5%

How did CCOC(=O)[C@H]1[C@@H](O)C(=O)N(Cc2ccccc2)C12CCN(C(=O)c1cc(C)oc1C)CC2 do in these assays?
IP6K1 inh: 11.4; 3T3 cytotox: inconclusive; HEK293 tox: -8.0%

How did OC1(CN2CCCCC2)CCN(Cc2cnn(-c3ccccc3Cl)c2)C1 (centres undefined) do in these assays?
IP6K1 inh: -36.0*; SNCA viab count: -6.8%; Luciferase inh: inactive; 3T3 cytotox: inconclusive; HEK293 tox: inconclusive; SNCA expr inh: 21.6%; IP6K1 inh cnf: 7.9%

What do the screens show for `O=C(CCc1ccccc1)N1CCC2(CC1)CC(N(Cc1ccccc1)C1CC1)CCO2` (centres undefined)?
IP6K1 inh: -27.3*; SNCA viab count: 1.6%; Luciferase inh: inactive; 3T3 cytotox: inconclusive; HEK293 tox: inconclusive; SNCA expr inh: -9.3%; IP6K1 inh cnf: -14.3%

What do the screens show for `CCCCCNC(=O)c1ccc2c(c1)ncn2-c1cccc(C)c1`?
IP6K1 inh: -31.4*; SNCA viab count: -21.5%; SNCA expr inh: 1.2%; IP6K1 inh cnf: inconclusive

How did COc1ccc(C(=O)N2CCC3(CC2)NC(=O)N(c2cccc(Cl)c2)N3)cc1 do in these assays?
IP6K1 inh: 4.4; SNCA viab count: -5.4%; Luciferase inh: inactive; 3T3 cytotox: inconclusive; HEK293 tox: inconclusive; SNCA expr inh: 29.3%

How did CN1C(C)(C)CCCC1(C)C do in these assays?
IP6K1 inh: -34.8*; SNCA viab count: 30.1%[23.9 µM]; SNCA expr inh: 9.0%[25.6 µM]; IP6K1 inh cnf: -2.3%

What do the screens show for `Cc1ccc(-c2cc(N)n3nc(-c4ccc(C)cc4)cc3n2)cc1`?
IP6K1 inh: 1.0; SNCA viab count: -1.8%; SNCA expr inh: 50.0%

How did CN(C)c1ccc(C(=C2C=CC(=[N+](C)C)C=C2)c2ccccc2)cc1 do in these assays?
IP6K1 inh: -41.5*; SNCA viab count: -77.9%[23.9 µM]; SNCA expr inh: inconclusive; IP6K1 inh cnf: 14.6µM*

How did COc1cccc(-c2ccc3c(N)c(C(=O)Nc4ccccc4C)sc3n2)c1 do in these assays?
IP6K1 inh: -25.8*; SNCA viab count: inconclusive; SNCA expr inh: inconclusive; IP6K1 inh cnf: 2.2%

How did COc1cccc(-c2c(C(=O)NCCc3ccccc3F)nc3sccn23)c1 do in these assays?
IP6K1 inh: 22.0; SNCA viab count: -25.6%; 3T3 cytotox: inconclusive; HEK293 tox: inconclusive; SNCA expr inh: inconclusive

Results for COc1ccc(Cl)cc1NC(=O)CN(C)S(=O)(=O)c1ccc(Br)s1 ?
IP6K1 inh: -26.2*; SNCA viab count: 2.7%; SNCA expr inh: inconclusive; IP6K1 inh cnf: 28.8%

Results for COc1ccc(CCN2Cc3cc(NC(=O)c4cccc(F)c4)ccc3OC(C)C2=O)cc1 (centres undefined) ?
IP6K1 inh: 4.9; SNCA viab count: -1.6%; Luciferase inh: inactive; 3T3 cytotox: inconclusive; HEK293 tox: inconclusive; SNCA expr inh: -1.4%

Results for COc1ccc(OC(=O)c2nc(SCc3ccccc3F)ncc2Cl)cc1 ?
IP6K1 inh: -33.8*; SNCA viab count: 12.3%; SNCA expr inh: inconclusive; IP6K1 inh cnf: 7.7%

What do the screens show for `COC(=O)CNC(=O)c1cc(-c2ccc(C(F)(F)F)cc2)nc2c1cnn2C`?
IP6K1 inh: -13.3; 3T3 cytotox: inconclusive; HEK293 tox: inconclusive

What do the screens show for `CN1C[C@H](NCc2ccc(F)cc2)CCC[C@@H](C(=O)N(C)Cc2cccnc2)CC1=O`?
IP6K1 inh: -8.2; SNCA viab count: -15.6%[87.6 µM]; Luciferase inh: inactive; 3T3 cytotox: -13.3%[174 µM]; HEK293 tox: inconclusive; SNCA expr inh: -3.4%[87.6 µM]

What do the screens show for `Cc1nc2ccccc2n1CCC(=O)N1C[C@@H](C)[C@](O)(C(C)C)C1`?
IP6K1 inh: -37.1*; SNCA viab count: 2.1%; Luciferase inh: inactive; 3T3 cytotox: -14.2%; HEK293 tox: -14.1%; SNCA expr inh: 8.5%; IP6K1 inh cnf: -9.4%

How did COc1cc(SC)ccc1C(=O)N[C@H]1C[C@@](O)(C(=O)NCCC(N)=O)C[C@@H](O)[C@@H]1O do in these assays?
IP6K1 inh: -0.4; SNCA viab count: -2.6%; Luciferase inh: inactive; 3T3 cytotox: -1.1%; HEK293 tox: 0.0%; SNCA expr inh: inconclusive

What do the screens show for `c1cc(N[C@@H]2CCNC2)nc(-c2cnc3ccc(-c4cn[nH]c4)cn23)c1`?
IP6K1 inh: -38.5*; SNCA viab count: -40.4%; SNCA expr inh: inconclusive; IP6K1 inh cnf: inconclusive

Results for COc1ccc(-c2nc(-c3nnn4c3COC(c3ccc(C)cc3)C4)no2)cc1F (centres undefined) ?
IP6K1 inh: 11.4; SNCA viab count: 0.9%; Luciferase inh: inactive; 3T3 cytotox: inactive; HEK293 tox: 8.8%; SNCA expr inh: 8.0%
